MCF10A rereplic = induces DNA re-replication in MCF 10a normal breast cells. 350,000 compounds, 2.9% hits. Potency, µM (titrated, usually from 46.1 µM), without a hit: top-dose activity, positive = re-replication, actives largely listed as activators. MCF 10A DNA re-replication, Hoechst nuclear intensity, 48 h; also: % of control where 0% means no effect; nearly all actives have a fitted effect of over 50% in size
HT1080 IDH1KD tx = toxicity to HT-1080 IDH1 knockdown cells (counter line); AID 686971; HT-1080 IDH1 knockdown viability, ATP luminescence, 48 h; Potency, µM (doses to about 46.1 µM), without a hit: top-dose activity, negative = toxicity, usual class: cytotoxic; 360,000 compounds, 2% hits;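 also: 0% = DMSO wells and -100% = cell-free medium wells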
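Assay cells: HT-1080 with IDH1 knockdown, 750 per well, RPMI/5% FBS. Exposure: 48 h at 37 °C following 2 h pre-incubation. Read: CellTiter-Glo luminescence; fitted concentration-response, curve class assigned.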
KB-V1 cytotox = kills drug-selected multidrug resistant KB-V1 cells | KB-V1 MDR cells viability, CellTiter-Glo, 72 h | Potency, µM (doses to about 46.1 µM), most hits filed as cytotoxic | 400,000 compounds, 3.4% hits | AID 1347076; also: % is scaled to controls: 0 for no effect and ±100 for the full control effect; nearly all actives have a fitted effect of over 60% in size
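KB-V1 MDR subline cells in DMEM (phenol-red free, 10% FBS) exposed to compounds in qHTS concentration series for 72 h at 37 degrees C. Viability read by CellTiter-Glo luminescence; concentration-effect curves fitted after normalization and correction.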
KB-3-1 tox = kills parental KB-3-1 adenocarcinoma cells. KB-3-1 viability, CellTiter-Glo ATP luminescence, 72 h. Potency, µM (series often up to 46.1 µM), usual class: cytotoxic. 400,000 compounds, 1.4% hits; also: % is scaled to controls: 0 for no effect and ±100 for the full control effect; nearly all actives have a fitted effect of over 60% in size
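Luminescent ATP read-out (CellTiter-Glo) measures survival of drug-naive KB-3-1 cells after 72 h compound exposure at 37 °C. Titration series was screened from lowest to highest concentration, with DMSO vehicle plates as background controls.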
HT1080-NT tox = kills 2HG-producing HT-1080-NT fibrosarcoma cells. AID 686970. HT-1080-NT fibrosarcoma viability, CellTiter-Glo ATP luminescence, 48 h. 360,000 compounds, 1.6% hits. Potency, µM (top dose mostly 46.1 µM), inactives show at the highest dose activity, negative = less viability, actives largely listed as cytotoxic;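 also: NT is the 2HG producing partner of a matched IDH1 knockdown line; 0% = DMSO-treated cells and -100% = media-only wells without cells; nearly all actives have a fitted effect of over 55% in size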
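Toxicity toward the 2HG-producing NT line was scored as %Activity, normalised to DMSO and no-cell wells, from CellTiter-Glo luminescence after 48 hours' treatment.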
SW480 rereplic = induces DNA re-replication in SW480 colon adenocarcinoma cells | SW480 DNA re-replication, Hoechst DNA content imaging, 48 h | Potency, µM (doses to about 46.1 µM), without a hit: at the top dose re-replication activation, actives largely listed as activators | 340,000 compounds, 1.8% hits; also: % of control where 0% means no effect; nearly all actives have a fitted effect of over 55% in size
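SW480 cells exposed to compounds for 48 hr at 37 C, 5% CO2, then Hoechst-stained 40 min. Nuclear DNA content imaged by fluorescence scanning (405 nm excitation, 500-530 nm emission); re-replication scored as increased high-intensity nuclei.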
* = called active by the depositor; [ ] = dose if it differs, or a comment. Shown are actives, neighbours in structure and some others; about 7.9% of the full set was active somewhere. Calls follow the shape of the dose curve; as a rule, active = well fitted curve in the direction sought with a large enough effect; inconclusive = small, poorly fitted or top-dose-only effect, or another doubt; inactive = no such curve, though single readings can be large; an effect the other way counts as inactive or inconclusive. Potency is read from the fitted curve at half-maximal effect.

How did CCCc1nc([N+](=O)[O-])c(S(=O)(=O)c2ccccc2)n1CC(C)C do in these assays?
MCF10A rereplic: inconclusive; HT1080 IDH1KD tx: inconclusive; KB-V1 cytotox: inactive; KB-3-1 tox: inconclusive; HT1080-NT tox: -10%; SW480 rereplic: inconclusive

Results for CN(C(=O)COC(=O)CN1C(=O)c2cccc([N+](=O)[O-])c2C1=O)c1ccccc1 ?
MCF10A rereplic: -1%; HT1080 IDH1KD tx: -1%; KB-V1 cytotox: inactive; KB-3-1 tox: inactive; HT1080-NT tox: -3%; SW480 rereplic: inconclusive

What do the screens show for `CC(=O)Nc1cccc(C(=O)/C=C/c2ccc(F)cc2)c1`?
MCF10A rereplic: 9.2µM*; HT1080 IDH1KD tx: 12µM*; KB-V1 cytotox: inconclusive; KB-3-1 tox: inactive; HT1080-NT tox: 4%; SW480 rereplic: inconclusive

How did COCCCn1c(=NC(=O)c2ccncc2)c(C#N)cc2c(=O)n3cccc(C)c3nc21 do in these assays?
MCF10A rereplic: 787%[0.0737 µM]; HT1080 IDH1KD tx: -7%; KB-V1 cytotox: inactive; KB-3-1 tox: inactive; HT1080-NT tox: -5%; SW480 rereplic: inconclusive

Results for O=C(Nc1ccc(Cl)c(Cl)c1)Nc1ccccc1O ?
MCF10A rereplic: 7%; HT1080 IDH1KD tx: 4%; KB-V1 cytotox: inconclusive; KB-3-1 tox: inactive; HT1080-NT tox: 4%; SW480 rereplic: -4%

What do the screens show for `Cc1cc(C)c(C(=O)/C=C/C=C/c2ccccc2)c(=O)[nH]1`?
MCF10A rereplic: inconclusive; HT1080 IDH1KD tx: -3%; KB-V1 cytotox: inactive; KB-3-1 tox: inactive; HT1080-NT tox: -3%; SW480 rereplic: -1%

Results for O=C(c1ccccc1F)N1CCN(c2ccc([N+](=O)[O-])c(NCc3cccnc3)c2)CC1 ?
MCF10A rereplic: 24%; HT1080 IDH1KD tx: -18%; KB-V1 cytotox: inactive; KB-3-1 tox: inactive; HT1080-NT tox: -21%; SW480 rereplic: 3%

How did COc1ccc(CC2(CO)CCN(Cc3ccc4c(c3)CCO4)CC2)cc1 do in these assays?
MCF10A rereplic: inconclusive; HT1080 IDH1KD tx: 21µM*; KB-V1 cytotox: inconclusive; KB-3-1 tox: inactive; HT1080-NT tox: inconclusive; SW480 rereplic: -1%

What do the screens show for `CC(C)n1c(O)c(N=NC(=O)CNC(=O)Cc2ccc(Cl)cc2)c2ccccc21`?
MCF10A rereplic: -17%; HT1080 IDH1KD tx: 0%; KB-V1 cytotox: inactive; KB-3-1 tox: inactive; HT1080-NT tox: 3%; SW480 rereplic: -4%

What do the screens show for `O=C1CC(c2ccccc2)CC(O)=C1C=NCCCN1CCOCC1` (stereo not given)?
MCF10A rereplic: inconclusive; HT1080 IDH1KD tx: -1%; KB-V1 cytotox: inactive; KB-3-1 tox: inactive; HT1080-NT tox: -3%; SW480 rereplic: 1%

What do the screens show for `O=c1[nH]c(=O)c2ccccc2o1`?
MCF10A rereplic: -2%; HT1080 IDH1KD tx: 7%; KB-V1 cytotox: inactive; KB-3-1 tox: inactive; HT1080-NT tox: 4%; SW480 rereplic: 3%

How did COc1cc(C(C[N+](=O)[O-])c2c(C)[nH]c3ccccc23)ccc1O (stereo not given) do in these assays?
MCF10A rereplic: 0%; HT1080 IDH1KD tx: -11%; KB-V1 cytotox: inconclusive; KB-3-1 tox: inconclusive; HT1080-NT tox: 1%; SW480 rereplic: -1%

How did COc1ccc(CCNC(=O)c2nnn(-c3cccc(C)c3)c2N)cc1OC do in these assays?
MCF10A rereplic: inconclusive; HT1080 IDH1KD tx: 1%; KB-V1 cytotox: 9.2µM*; KB-3-1 tox: inactive; HT1080-NT tox: 9%; SW480 rereplic: 0%

How did CC1(C)CC(=O)C(C=Nc2ccc(Cl)cn2)=C(O)C1 do in these assays?
MCF10A rereplic: -4%; HT1080 IDH1KD tx: 17%; KB-V1 cytotox: inactive; KB-3-1 tox: inactive; HT1080-NT tox: 13%; SW480 rereplic: -8%

Results for COc1cc(C(=O)NCC(c2ccco2)N2CCCC2)ccc1OCc1c(C)noc1C (stereo not given) ?
MCF10A rereplic: 0%; HT1080 IDH1KD tx: 11%; KB-V1 cytotox: 10µM*; KB-3-1 tox: inconclusive; HT1080-NT tox: 18%; SW480 rereplic: 3%

From PubChem BioAssay
